Measurements taken from PubChem BioAssay (NCI).
Compounds without any hit were thinned out: in the full panel of roughly 83,000, 20% have a hit.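 Negative percent growth values reflect cell death: -40 means 40% of the cells present at the start died, and -100 means all died.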 Unmarked numbers belong to inactive results. Calls of active or inactive are those of the source. How the source made its calls: active means growth percent below 10; inactive means the rest.

Assays:
Assay in all cases: NCI-60 one-dose screen, 48 h (100 = growth as untreated, 0 = no growth, -100 = all killed)
Conditions in all cases: 10 µM unless noted
NCI-H23 lung = test system: NCI-H23 lung
NCI-H322M lung = test system: NCI-H322M lung
HOP-62 NSCLC = test system: HOP-62 NSCLC
NCI-H460 lung = test system: NCI-H460 lung
HOP-92 NSCLC = test system: HOP-92 NSCLC
NCI-H522 lung = test system: NCI-H522 lung
A549/ATCC NSCLC = test system: A549/ATCC NSCLC
786-0 renal = test system: 786-0 renal
COLO 205 colon = test system: COLO 205 colon
DU-145 prostate = test system: DU-145 prostate
K-562 leukemia = test system: K-562 leukemia
MALME-3M melanoma = test system: MALME-3M melanoma
MDA-MB-231 breast = test system: MDA-MB-231 breast
RXF 393 renal = test system: RXF 393 renal
SF-268 CNS = test system: SF-268 CNS
SF-295 CNS = test system: SF-295 CNS
SF-539 CNS = test system: SF-539 CNS
UACC-257 melanoma = test system: UACC-257 melanoma
M14 melanoma = test system: M14 melanoma
HCT-15 colon = test system: HCT-15 colon

Structure (SMILES): CCOC(=O)c1ccc2[nH]c(-c3ccccc3)cc(=O)c2c1
- growth (NCI-H23 lung): 99.7%
- growth (NCI-H322M lung): 98.2%
- growth (HOP-62 NSCLC): 106%
- growth (NCI-H460 lung): 101%
- growth (HOP-92 NSCLC): 92.5%
- growth (NCI-H522 lung): 101%
- growth (A549/ATCC NSCLC): 95.7%
- growth (786-0 renal): 104%
- growth (COLO 205 colon): 109%
- growth (DU-145 prostate): 103%
- growth (K-562 leukemia): 97.2%
- growth (MALME-3M melanoma): 104%
- growth (MDA-MB-231 breast): 94.5%
- growth (RXF 393 renal): 103%
- growth (SF-268 CNS): 103%
- growth (SF-295 CNS): 106%
- growth (SF-539 CNS): 97.2%
- growth (UACC-257 melanoma): 98.7%
- growth (M14 melanoma): 98.9%
- growth (HCT-15 colon): 92.8%

Structure (SMILES): COC(=O)[C@H]1CCCN1C(=O)[C@H]1CCCN1C(=O)[C@H](Cc1c[nH]c2ccccc12)NC(=S)Nc1cc(C(F)(F)F)cc(C(F)(F)F)c1
- growth (NCI-H23 lung): 65.2%
- growth (NCI-H322M lung): 78.4%
- growth (HOP-62 NSCLC): 74.5%
- growth (NCI-H460 lung): 22.1%
- growth (HOP-92 NSCLC): 88.8%
- growth (NCI-H522 lung): 68.6%
- growth (A549/ATCC NSCLC): 35%
- growth (786-0 renal): 58.3%
- growth (COLO 205 colon): -34.8% (active)
- growth (DU-145 prostate): 64.6%
- growth (K-562 leukemia): 34.7%
- growth (MALME-3M melanoma): 70.5%
- growth (MDA-MB-231 breast): -38.5% (active)
- growth (RXF 393 renal): 64.8%
- growth (SF-268 CNS): 47.8%
- growth (SF-539 CNS): 74.3%
- growth (UACC-257 melanoma): 67.9%
- growth (M14 melanoma): 56%
- growth (HCT-15 colon): 70.4%

Structure (SMILES): O=C(c1nc2ccccc2[nH]1)C1[C@@H](c2cccc(O)c2)C2CC3CCCCC3N2[C@@]12C(=O)Nc1cc(Cl)ccc12 (stereo partly specified)
- growth (NCI-H23 lung): 48.6%
- growth (NCI-H322M lung): 61.6%
- growth (HOP-62 NSCLC): 60.3%
- growth (NCI-H460 lung): 13.1%
- growth (HOP-92 NSCLC): 55%
- growth (NCI-H522 lung): 51.9%
- growth (A549/ATCC NSCLC): 27.2%
- growth (786-0 renal): 35.2%
- growth (COLO 205 colon): 63.5%
- growth (DU-145 prostate): 43.7%
- growth (K-562 leukemia): 21.5%
- growth (MALME-3M melanoma): 32.1%
- growth (MDA-MB-231 breast): 34.7%
- growth (RXF 393 renal): 1.99% (active)
- growth (SF-268 CNS): 49.5%
- growth (SF-295 CNS): 37.2%
- growth (SF-539 CNS): 48.7%
- growth (UACC-257 melanoma): 48.9%
- growth (M14 melanoma): 29.2%
- growth (HCT-15 colon): 40.7%

Structure (SMILES): Nc1nc(Nc2cccc(F)c2)nc2ccccc12
- growth (NCI-H23 lung): 38.7%
- growth (NCI-H322M lung): 47.2%
- growth (HOP-62 NSCLC): 65.7%
- growth (NCI-H460 lung): 31.6%
- growth (HOP-92 NSCLC): -2.46% (active)
- growth (NCI-H522 lung): 51.5%
- growth (A549/ATCC NSCLC): 46.3%
- growth (786-0 renal): 46.5%
- growth (COLO 205 colon): -54.1% (active)
- growth (DU-145 prostate): 67.9%
- growth (K-562 leukemia): 6.62% (active)
- growth (MALME-3M melanoma): 57.2%
- growth (MDA-MB-231 breast): 43.7%
- growth (RXF 393 renal): 42%
- growth (SF-268 CNS): 77.3%
- growth (SF-539 CNS): 54.3%
- growth (UACC-257 melanoma): 12%
- growth (M14 melanoma): 22.9%
- growth (HCT-15 colon): 33.4%

Structure (SMILES): Nc1cccc(Nc2cc(S(=O)(=O)O)c(N)c3c2C(=O)c2ccccc2C3=O)c1
- growth (NCI-H23 lung): 109%
- growth (NCI-H322M lung): 124%
- growth (HOP-62 NSCLC): 114%
- growth (NCI-H460 lung): 108%
- growth (HOP-92 NSCLC): 132%
- growth (NCI-H522 lung): 82.5%
- growth (A549/ATCC NSCLC): 102%
- growth (786-0 renal): 111%
- growth (COLO 205 colon): 110%
- growth (DU-145 prostate): 119%
- growth (K-562 leukemia): 101%
- growth (MALME-3M melanoma): 105%
- growth (MDA-MB-231 breast): 107%
- growth (RXF 393 renal): 119%
- growth (SF-268 CNS): 101%
- growth (SF-295 CNS): 118%
- growth (SF-539 CNS): 101%
- growth (UACC-257 melanoma): 97%
- growth (M14 melanoma): 103%
- growth (HCT-15 colon): 96.7%

Structure (SMILES): COc1cc(-c2c3c(c(Br)n2Cc2ccccc2)-c2nc(N)sc2CC3)cc(OC)c1OC
- growth (NCI-H23 lung): 98.2%
- growth (NCI-H322M lung): 77.7%
- growth (HOP-62 NSCLC): 88.5%
- growth (NCI-H460 lung): 94%
- growth (HOP-92 NSCLC): 76.4%
- growth (NCI-H522 lung): 38.4%
- growth (A549/ATCC NSCLC): 82.9%
- growth (786-0 renal): 86%
- growth (COLO 205 colon): 108%
- growth (DU-145 prostate): 108%
- growth (K-562 leukemia): 47.7%
- growth (MALME-3M melanoma): 81%
- growth (MDA-MB-231 breast): 68.6%
- growth (RXF 393 renal): 90.5%
- growth (SF-268 CNS): 88.2%
- growth (SF-539 CNS): 98.1%
- growth (UACC-257 melanoma): 93.6%
- growth (M14 melanoma): 90.3%
- growth (HCT-15 colon): 85%

Structure (SMILES): O=C(/C=C/c1ccccn1)c1ccc(OCc2nnc(-c3ccc(Cl)cc3)o2)cc1
- growth (NCI-H23 lung): 70%
- growth (NCI-H322M lung): 52.7%
- growth (HOP-62 NSCLC): 44.6%
- growth (NCI-H460 lung): 42.4%
- growth (HOP-92 NSCLC): 105%
- growth (NCI-H522 lung): 63.7%
- growth (A549/ATCC NSCLC): 34.1%
- growth (786-0 renal): -49.9% (active)
- growth (COLO 205 colon): -40.1% (active)
- growth (DU-145 prostate): 23.8%
- growth (K-562 leukemia): -28.1% (active)
- growth (MALME-3M melanoma): 60.4%
- growth (MDA-MB-231 breast): 33.4%
- growth (RXF 393 renal): -71.7% (active)
- growth (SF-268 CNS): 28.6%
- growth (SF-539 CNS): -4.02% (active)
- growth (UACC-257 melanoma): 56.5%
- growth (M14 melanoma): 31.1%
- growth (HCT-15 colon): 18.9%

Structure (SMILES): COC(=O)C1(C)CCC[C@]2(C)[C@H]3C[C@H]4C(C(C)C)=C[C@]3(CC[C@@H]12)[C@H]1[C@@H]4[C@@H](OCC#CCN2CCOCC2)CC[C@@H]1OCC#CCN1CCOCC1 (stereo partly specified)
- growth (NCI-H23 lung): 82.6%
- growth (NCI-H322M lung): 102%
- growth (HOP-62 NSCLC): 85.3%
- growth (NCI-H460 lung): 94%
- growth (HOP-92 NSCLC): 54.9%
- growth (NCI-H522 lung): 74.4%
- growth (A549/ATCC NSCLC): 66.8%
- growth (786-0 renal): 86.1%
- growth (COLO 205 colon): 89.2%
- growth (DU-145 prostate): 95.5%
- growth (K-562 leukemia): 70.3%
- growth (MALME-3M melanoma): 79.3%
- growth (MDA-MB-231 breast): 77.2%
- growth (RXF 393 renal): 91.9%
- growth (SF-268 CNS): 83.7%
- growth (SF-295 CNS): 93.9%
- growth (SF-539 CNS): 86.2%
- growth (UACC-257 melanoma): 83.8%
- growth (M14 melanoma): 81.6%
- growth (HCT-15 colon): 85.5%
